Values joined by “and” are separate entries in the source; they are usually repeats but may differ in a detail not shown here. Identical values can stand only once. A number with no mark means an inactive call. Inconclusive results are not listed. Active and inactive are the calls of the source. Unless noted, calls follow the shape of the dose curve; as a rule, active = well fitted curve in either direction with a large enough effect (not every such curve was filed as active); inconclusive = small, poorly fitted or top-dose-only effect, or another doubt; inactive = flat fitted curve, though single readings scatter.
Assays:
[1] = AP1 Signaling Pathway (AID 357); details: ME-180 AP-1-bla reporter, EGF-induced, beta-lactamase ratio, 5 h;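 also: ME-180 reporter cells stimulated with EGF at its EC50 level; % is scaled to controls: 0 for no effect and ±100 for the full control effect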
Summary of the method: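 Titration-series screen for positive or negative modulators of EC50 EGF-induced signaling in ME-180 cells carrying an AP-1-driven beta-lactamase reporter. After 5 hours at 37 degrees Celsius, CCF4 460nm/530nm emission ratio gave %Activity; AC50 values derived.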

[2] = molecular target: Cytochrome P450 1A2 (Homo sapiens) (UniProt P05177); assay: p450-cyp1a2 (AID 410; calls by dose curve; also: potency is read from the fitted curve at half-maximal effect;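 as to activity change, negative = inhibition: -100% = full effect of reference inhibitor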); details: recombinant CYP1A2, luciferin-ME demethylation, luminescence; series mostly up to 25.6 µM
Summary of the method: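 20nM CYP1A2 with 100uM Luciferin-ME (at Km) in 100mM KPO4; compound preincubated 10 min, NADPH regeneration added, 60 min at room temperature. Luciferin quantified by luminescence after detection reagent; normalized to 57 uM furafylline.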

[3] = Cell Viability - BJ (AID 421; calls by dose curve;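 also: potency is read from the fitted curve at half-maximal effect; cells exposed to compound for 40 hours at 37 °C before readout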); details: BJ fibroblast viability, qHTS
Summary of the method: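 Quantitative HTS: ATP depletion in BJ cells after 40 hr compound exposure in complete culture medium, detected with CellTiter-Glo; AC50 from standard Hill fits.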

[4] = Cell Viability - Jurkat (AID 426;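 active = dose-dependent loss of cell ATP signal giving a full or clear fitted curve, ranked by lower potency value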; also: potency is read from the fitted curve at half-maximal effect); details: qHTS
Summary of the method: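 Jurkat (Clone E6-1) cells, 5000/well in complete medium, exposed to compounds for 40 hr at 37C; intracellular ATP measured by CellTiter-Glo luminescence after 20 min at room temperature. AC50 from Hill fits.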

[5] = Cell Viability - Hek293 (AID 427;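 active = compounds whose dose-response curve shows a full or clear partial loss of cell viability, called from curve shape rather than a numeric limit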;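 also: potency is read from the fitted curve at half-maximal effect; cells exposed to compound for 40 hours at 37 °C before reading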); details: qHTS
Summary of the method: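 AC50 values derive from Hill-modelled concentration-response of ATP-based luminescence, normalized between DMSO-only and 100 uM tamoxifen controls. Cells were exposed in complete culture medium for 40 hr at 37 °C before detection.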

[6] = Cell Viability - HepG2 (AID 433; calls by dose curve;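 also: potency is read from the fitted curve at half-maximal effect; potency for ATP loss meaning cytotoxicity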); details: qHTS
Summary of the method: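 HepG2 cells, 1500 per well, treated 40 hr at 37 °C in complete medium; viability from intracellular ATP by CellTiter-Glo luminescence. Normalized to DMSO and 100 uM tamoxifen; AC50 from Hill fit of qHTS concentration-response.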

[7] = Cell Viability - MRC5 (AID 434; calls by dose curve;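 also: potency is read from the fitted curve at half-maximal effect; potency reflects cytotoxicity seen as loss of intracellular ATP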); details: MRC5 lung fibroblast viability, qHTS
Summary of the method: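 qHTS cytotoxicity in human lung fibroblast MRC5 cells; 40 hr treatment, 37 °C; cellular ATP by luciferase luminescence; DMSO = 0%, 100 uM tamoxifen = 100% inhibition; Hill-fit AC50.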

[8] = Cell Viability - SK-N-SH (AID 435; calls by dose curve;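 also: potency is read from the fitted curve at half-maximal effect; compound exposure lasted 40 h at 37 °C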); details: SK-N-SH neuroblastoma cell viability qHTS
Summary of the method: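 SK-N-SH neuroblastoma cells (1500/well) treated 40 h at 37 °C in complete medium; viability read as cellular ATP by CellTiter-Glo luminescence. Normalized to DMSO and 100 uM tamoxifen; AC50 from Hill fits of qHTS concentration-response.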

[9] = NFAT Signaling Pathway (AID 444); details: Jurkat NFAT-bla M1, carbachol, beta-lactamase ratio, 5 h;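 also: carbachol stimulus at about its EC50 of 1 µM final; % is scaled to controls: 0 for no effect and ±100 for the full control effect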
Summary of the method: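 Read-out: CCF4 FRET ratio (460 nm/530 nm) after 1 h RT dye loading, used for %activity and AC50 from titration series. Cells: Jurkat NFAT-β-lactamase/M1 line, treated with compound plus 1 uM carbachol for 5 h, 37 °C.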

[10] = Stat Signaling Pathway (AID 446); details: ME-180 (cervical carcinoma) SIE beta-lactamase reporter, IL-6 stimulated, 5 h;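 also: ME-180 cervical cancer cells given 40 pM IL-6 alongside compound; SIE-controlled beta-lactamase reporter measured as 460/530 nm FRET emission ratio; % is scaled to controls: 0 for no effect and ±100 for the full control effect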
Summary of the method: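 IL-6/STAT signaling read in ME-180 cells via an SIE beta-lactamase reporter. Stimulus was 40 pM IL-6 (its AC50) for 5 hrs, so both activation and inhibition register.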

[11] = molecular target: Glucocorticoid receptor (Homo sapiens) (UniProt P04150); assay: GR-GFP Redistribution (AID 450;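 active = compounds whose dose series gives a full or clear partial fitted curve of increased nuclear translocation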; also: potency is read from the fitted curve at half-maximal effect); details: U2OS GR-GFP nuclear translocation, laser cytometry, 2 h
[12] = molecular target: Glucocorticoid receptor (Homo sapiens) (UniProt P04150); assay: GR-EFC Redistribution (AID 451; calls by dose curve; also: potency is read from the fitted curve at half-maximal effect); details: CHO-K1 GR-EFC translocation, beta-gal luminescence, 2 h
Summary of the method: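 Translocation of GR-ED fusion to nuclear EA restores b-gal, read by luminescence after 1 h room-temperature detection. Engineered CHO-K1 biosensor cells, 1,000/well, exposed 2 h at 37 C to titrations up to 46 uM final.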

[13] = Cell Viability - N2a (AID 540; active = well fitted curve in the direction sought with a large enough effect; an effect the other way counts as inactive or inconclusive; also: potency is read from the fitted curve at half-maximal effect; nearly all actives have a fitted effect of over 45% in size); details: N2a mouse neuroblastoma cell viability; activity change, negative = cytotoxicity: at 92.2 µM (top of the series)
Summary of the method: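 Mouse neuroblastoma N2a cells, 1500/well, exposed to compounds 40 h at 37 °C in complete medium. Viability measured as cellular ATP by CellTiter-Glo luminescence; AC50 from Hill fits of concentration-response.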

[14] = Cell Viability - H-4-II-E (AID 543; active = well fitted curve in the direction sought with a large enough effect; an effect the other way counts as inactive or inconclusive; also: potency is read from the fitted curve at half-maximal effect; nearly all actives have a fitted effect of over 35% in size); details: H-4-II-E rat hepatoma viability; series mostly up to 92.2 µM
Summary of the method: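 Rat hepatoma H-4-II-E cells, 1500 per well, treated 40 h at 37 °C in complete medium. Cellular ATP read by CellTiter-Glo luminescence; AC50 from Hill fits of concentration-response.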

[15] = Cell Viability - SH-SY5Y (AID 544; active = well fitted curve in the direction sought with a large enough effect; an effect the other way counts as inactive or inconclusive; also: potency is read from the fitted curve at half-maximal effect; nearly all actives have a fitted effect of over 55% in size); details: SH-SY5Y neuroblastoma cell viability; viability change, negative = cytotoxic: at 92.2 µM (top of the series)
Summary of the method: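 SH-SY5Y human neuroblastoma cells (1500/well) incubated 5 h, then compound-treated 40 h at 37 °C in complete medium. Viability read as intracellular ATP by CellTiter-Glo luminescence after 20 min; AC50 from Hill-equation fits of qHTS concentration-response.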

[16] = Cell Viability - Renal Proximal Tubule (AID 545; active = well fitted curve in the direction sought with a large enough effect; an effect the other way counts as inactive or inconclusive; also: potency is read from the fitted curve at half-maximal effect; nearly all actives have a fitted effect of over 40% in size); details: renal proximal tubule cells viability, primary cells of rat origin; activity change, negative = cytotoxicity: at 91.7 µM (top of the series)
Summary of the method: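 Rat renal proximal tubule primary cells, 1000/well, exposed to compounds for 40 hr at 37 °C in complete medium; cellular ATP read by CellTiter-Glo luminescence. AC50 from concentration-response fitted with standard Hill equation.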

[17] = molecular target: Lysosomal acid glucosylceramidase (Homo sapiens) (UniProt P04062); assay: Glucocerebrosidase-p2 (AID 348; in the data active = potency below about 10 µM; also: potency is read from the fitted curve at half-maximal effect); details: purified GBA, blue fluorogenic substrate, 40 min
Summary of the method: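 Compounds titrated from 0.6 nM upwards against 0.2 nM enzyme in pH 5.9 citric acid/KH2PO4, taurocholate, tween-20; blue fluorogenic substrate 80 uM, 40 min room temperature, stopped and read Ex 365/Em 440 for AC50.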

[18] = molecular target: Mitogen-activated protein kinase 10 (Mus musculus) (UniProt Q61831); assay: JNK3 AlphaScreen Assay (AID 530); details: JNK3 lysate, c-Jun phosphorylation; series mostly up to 25.6 µM;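 also: kinase came from lysate of stimulated human HepG2 cells; signal reports phosphorylation of biotinylated GST-cJun 1-79 at Ser73 with 10 µM ATP; % is scaled to controls: 0 for no effect and ±100 for the full control effect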
Summary of the method: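 Compound titrations were preincubated 15 minutes at room temperature with substrate, antibody and pre-activated JNK3-containing HepG2 lysate. Reactions were started with 10 uM ATP and stopped with EDTA-containing bead buffer for AlphaScreen detection.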

[19] = Cell Viability - NIH 3T3 (AID 541; active = well fitted curve in the direction sought with a large enough effect; an effect the other way counts as inactive or inconclusive;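 also: plate controls were DMSO alone for no effect and tamoxifen positive control for full effect; nearly all actives have a fitted effect of over 25% in size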); details: NIH 3T3 cell viability, qHTS; activity change, negative = cytotoxicity: at 92.2 µM (top of the series)
Summary of the method: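 Mouse NIH 3T3 fibroblasts, 1000 cells/well, rested 5 hr at 37 °C, then exposed to compound for 40 hr at 37 °C in complete medium. Viability read as intracellular ATP by CellTiter-Glo luminescence; AC50 from Hill-equation fits of concentration-response data.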

[20] = Cell Viability - HUV-EC-C (AID 542; active = well fitted curve in the direction sought with a large enough effect; an effect the other way counts as inactive or inconclusive; also: % is scaled to controls: 0 for no effect and ±100 for the full control effect; nearly all actives have a fitted effect of over 35% in size); details: HUV-EC-C endothelial cell viability, qHTS; series mostly up to 92.2 µM
Summary of the method: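 HUV-EC-C human vascular endothelial cells, 1000/well, exposed to compound for 40 hr at 37 °C in complete medium. Intracellular ATP was read by CellTiter-Glo luminescence. AC50 came from Hill-equation fits of concentration-response data.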

Sequence of Glucocorticoid receptor (Homo sapiens) (P04150 whole entry, looked up, the tested form may be a part): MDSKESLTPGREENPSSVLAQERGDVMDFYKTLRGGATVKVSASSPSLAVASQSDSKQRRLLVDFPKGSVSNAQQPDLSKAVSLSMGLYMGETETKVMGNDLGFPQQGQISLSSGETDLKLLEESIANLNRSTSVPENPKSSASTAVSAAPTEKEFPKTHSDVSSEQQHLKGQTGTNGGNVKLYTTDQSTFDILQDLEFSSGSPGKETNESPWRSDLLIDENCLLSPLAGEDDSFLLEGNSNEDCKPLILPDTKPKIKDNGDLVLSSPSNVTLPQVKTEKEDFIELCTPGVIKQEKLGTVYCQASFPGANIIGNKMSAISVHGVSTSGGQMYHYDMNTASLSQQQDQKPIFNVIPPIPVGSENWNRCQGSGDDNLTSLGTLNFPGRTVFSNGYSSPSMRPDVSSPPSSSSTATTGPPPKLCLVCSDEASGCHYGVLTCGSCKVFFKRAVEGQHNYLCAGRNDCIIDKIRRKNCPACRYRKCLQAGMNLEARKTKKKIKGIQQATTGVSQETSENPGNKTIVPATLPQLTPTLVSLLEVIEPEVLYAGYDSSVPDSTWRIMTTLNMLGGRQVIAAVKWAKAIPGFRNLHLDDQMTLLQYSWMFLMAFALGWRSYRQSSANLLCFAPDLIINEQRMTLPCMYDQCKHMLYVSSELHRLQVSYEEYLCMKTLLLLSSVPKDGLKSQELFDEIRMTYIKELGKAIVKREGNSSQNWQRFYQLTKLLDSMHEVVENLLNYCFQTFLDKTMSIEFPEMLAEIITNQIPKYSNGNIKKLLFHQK
Sequence of Cytochrome P450 1A2 (Homo sapiens) (P05177 whole entry, looked up): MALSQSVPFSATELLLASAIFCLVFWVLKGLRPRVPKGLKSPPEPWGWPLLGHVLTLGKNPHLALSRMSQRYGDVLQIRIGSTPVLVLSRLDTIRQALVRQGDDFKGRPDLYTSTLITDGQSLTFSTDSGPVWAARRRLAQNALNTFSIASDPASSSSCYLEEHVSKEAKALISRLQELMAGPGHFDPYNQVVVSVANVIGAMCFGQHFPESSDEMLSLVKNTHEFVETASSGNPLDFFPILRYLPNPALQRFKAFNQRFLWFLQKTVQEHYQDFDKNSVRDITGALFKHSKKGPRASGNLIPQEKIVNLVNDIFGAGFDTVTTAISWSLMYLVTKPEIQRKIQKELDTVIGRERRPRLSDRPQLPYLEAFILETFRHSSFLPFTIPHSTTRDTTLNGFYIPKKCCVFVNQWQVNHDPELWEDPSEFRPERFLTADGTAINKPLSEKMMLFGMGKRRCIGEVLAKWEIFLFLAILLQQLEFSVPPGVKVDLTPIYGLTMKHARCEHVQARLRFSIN
Sequence of Lysosomal acid glucosylceramidase (Homo sapiens) (P04062 whole entry, looked up): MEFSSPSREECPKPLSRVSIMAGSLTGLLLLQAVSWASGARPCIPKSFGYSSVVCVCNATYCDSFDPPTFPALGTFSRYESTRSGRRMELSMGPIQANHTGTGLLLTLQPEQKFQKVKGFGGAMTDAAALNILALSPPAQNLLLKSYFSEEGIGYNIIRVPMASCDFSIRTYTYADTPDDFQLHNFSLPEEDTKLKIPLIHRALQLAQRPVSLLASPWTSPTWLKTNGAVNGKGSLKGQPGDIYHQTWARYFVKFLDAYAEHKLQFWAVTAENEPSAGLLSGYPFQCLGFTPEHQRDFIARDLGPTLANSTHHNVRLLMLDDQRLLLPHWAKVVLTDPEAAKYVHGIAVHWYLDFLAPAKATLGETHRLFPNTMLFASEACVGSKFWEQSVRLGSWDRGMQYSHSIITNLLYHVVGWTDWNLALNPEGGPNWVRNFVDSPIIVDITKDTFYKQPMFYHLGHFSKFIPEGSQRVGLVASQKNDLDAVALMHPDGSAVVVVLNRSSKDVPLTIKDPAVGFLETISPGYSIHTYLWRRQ

Question: Which activity change, negative = inhibition ([1]; at 17.2 µM (top of the series)) does the source give for `COc1cccc2c1C(=O)c1c(O)c3c(c(O)c1C2=O)C[C@@](O)(C(C)=O)C[C@@H]3O[C@H]1C[C@H](N)[C@H](O)[C@H](C)O1` here?
Answer: -116% (active)

Question: And the Potency [2]?
Answer: 31.6 µM (active)

Question: And the Potency [3]?
Answer: 4.61 µM (active)

Question: And the Potency [4]?
Answer: 21.8 nM (active)

Question: And the Potency [5]?
Answer: 7.23 nM (active)

Question: And the Potency [6]?
Answer: 49.7 µM (active)

Question: What about the Potency [7] of the same molecule?
Answer: 19.5 µM (active)

Question: What about the Potency [8] of the same molecule?
Answer: 0.0141 µM (active)

Question: And the activity change, negative = inhibition ([9]; at 17.2 µM (top of the series))?
Answer: -129% (active)

Question: And the activity, negative = inhibition ([10]; at 17.2 µM (top of the series))?
Answer: -103% (active)

Question: And the Potency [11]?
Answer: > 46 µM and > 20.6 µM

Question: What about the Potency [12] of the same molecule?
Answer: > 46 µM

Question: What about the Potency [13] of the same molecule?
Answer: 251 nM (active)

Question: And the Potency [14]?
Answer: 3.16 µM (active)

Question: What about the Potency [15] of the same molecule?
Answer: 7.94 nM (active)

Question: And the Potency [16]?
Answer: 3.98 µM (active)

Question: For `CN(C)CC/C=C1\c2ccccc2Sc2ccc(Cl)cc21`, which Potency [17] is on record?
Answer: > 11.4 µM

Question: What about the activity change, negative = inhibition ([1]; at 7.69 µM (top of the series)) of the same molecule?
Answer: 20.4%

Question: And the Potency [2]?
Answer: 1.58 µM (active) and 3.98 µM (active)

Question: What about the activity, negative = inhibition ([10]; at 7.69 µM (top of the series)) of the same molecule?
Answer: -3.4%

Question: What about the activity, negative = inhibition ([10]; at 17.2 µM (top of the series)) of the same molecule?
Answer: -6.29%

Question: What about the Potency [11] of the same molecule?
Answer: > 20.6 µM and > 46 µM

Question: And the Potency [12]?
Answer: > 20.6 µM and > 9.22 µM

Question: What about the outcome [18] of the same molecule?
Answer: inactive

Question: For `OC(CCN1CCCCC1)(c1ccccc1)c1ccccc1`, which Potency [17] is on record?
Answer: > 11.4 µM

Question: And the activity change, negative = inhibition ([1]; at 7.69 µM (top of the series))?
Answer: -3.31%

Question: What about the activity change, negative = inhibition ([1]; at 17.2 µM (top of the series)) of the same molecule?
Answer: 7.98% and -4.16%

Question: And the Potency [2]?
Answer: inactive

Question: And the activity change, negative = inhibition ([9]; at 7.69 µM (top of the series))?
Answer: -73.6% (active)

Question: And the activity change, negative = inhibition ([9]; at 17.2 µM (top of the series))?
Answer: -42.4% (active) and -77.8% (active)

Question: And the activity, negative = inhibition ([10]; at 7.69 µM (top of the series))?
Answer: -4.56%

Question: And the activity, negative = inhibition ([10]; at 17.2 µM (top of the series))?
Answer: 8.93% and 3.51%

Question: And the outcome [18]?
Answer: inactive

Question: Which activity change, negative = inhibition ([1]; at 17.2 µM (top of the series)) does the source give for `CCCn1c(=O)[nH]c(=O)c2[nH]cnc21` here?
Answer: 4.48%

Question: What about the activity change, negative = inhibition ([1]; at 38 µM (top of the series)) of the same molecule?
Answer: 4.71%

Question: And the Potency [2]?
Answer: inactive

Question: What about the activity change, negative = inhibition ([9]; at 17.2 µM (top of the series)) of the same molecule?
Answer: -21.8%

Question: What about the activity change, negative = inhibition ([9]; at 38 µM (top of the series)) of the same molecule?
Answer: 4.56%

Question: What about the outcome [18] of the same molecule?
Answer: inactive

Question: Which activity change, negative = inhibition ([1]; at 17.2 µM (top of the series)) does the source give for `CC(=O)O[C@]1(C(C)=O)CC[C@H]2[C@@H]3C[C@H](C)C4=CC(=O)CC[C@]4(C)[C@H]3CC[C@@]21C` here?
Answer: 15.9%

Question: And the Potency [3]?
Answer: > 92 µM

Question: And the Potency [6]?
Answer: > 92 µM

Question: What about the Potency [7] of the same molecule?
Answer: > 92 µM

Question: What about the Potency [8] of the same molecule?
Answer: > 92 µM

Question: What about the activity change, negative = inhibition ([9]; at 17.2 µM (top of the series)) of the same molecule?
Answer: 6.28%

Question: And the activity, negative = inhibition ([10]; at 17.2 µM (top of the series))?
Answer: 11.1%

Question: What about the outcome [18] of the same molecule?
Answer: inactive

Question: And the activity change, negative = cytotoxicity [19]?
Answer: -134% (active)

Question: What about the Potency [20] of the same molecule?
Answer: inactive

Question: What about the Potency [14] of the same molecule?
Answer: 50.1 µM (active)

Question: Which results are given for `Nc1cc(Cl)c(NC2=NCCN2)c(Cl)c1`?
Answer: activity change, negative = inhibition ([1]; at 38 µM (top of the series)): 2.68%; activity change, negative = inhibition ([9]; at 38 µM (top of the series)): -7.69%; activity, negative = inhibition ([10]; at 38 µM (top of the series)): -3.42%; Potency [11]: > 46 µM; Potency [12]: > 46 µM; outcome [18]: inactive

— PubChem BioAssay (NCATS)
